Outcome and AC50 data for 4 compounds are collected here from PubChem BioAssay (EPA / NIEHS).

The nature of assay [1]: ATG_PPRE_CIS: Attagene CIS-FACTORIAL HepG2 Assay for human Peroxisome Proliferator-activated Response Element (PPRE) (AID 2282958). The settings on record: HepG2 PPRE cis-element reporter, Attagene transcription factor profiling; actives raise or lower the signal. In a few lines: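 Transcript-level reporter induction in transfected HepG2 cells after 24 h chemical exposure, quantified by fluorescence from RT-PCR products separated by capillary electrophoresis.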

The nature of assay [2]: ATG_RORE_CIS: Attagene CIS-FACTORIAL HepG2 Assay for human RAR-related Orphan Receptor Element (RORE) (AID 2282959). The settings on record: HepG2 Attagene cis-factorial RORE reporter, mRNA; actives raise or lower the signal. The gist of the method: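 Multiplexed reporter assay measuring mRNA induction from a cis promoter element in transiently transfected HepG2 cells after 24 h treatment. Detection via RT-PCR and capillary electrophoresis fluorescence; DMSO serves as baseline.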

Assay [3] can be described thus: ATG_Sox_CIS: Attagene CIS-FACTORIAL HepG2 Assay for human SRY-box transcription factor (SOX) (AID 2282960). The settings on record: HepG2 Attagene cis-factorial SOX reporter, mRNA; actives raise or lower the signal. In a few lines:
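Cells were transfected with reporter constructs under cis-regulatory promoters, then exposed to chemicals for 24 h. Reporter transcripts were quantified by fluorescence after RT-PCR and capillary electrophoresis; activity was fitted in both directions against DMSO.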

Assay [4] concerns the target Transcription factor Sp1 (Homo sapiens) (UniProt P08047). Nature of the assay: ATG_Sp1_CIS: Attagene CIS-FACTORIAL HepG2 Assay for human Specificity Protein 1 (Sp1) (AID 2282961). The settings on record: HepG2 Sp1 cis-reporter transcription, actives raise or lower the signal. In a few lines:
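Measures mRNA induction of an Sp1-linked reporter in HepG2 cells 24 h post-dosing. Multiplexed reporters read by RT-PCR and capillary electrophoresis; DMSO serves as negative control and baseline.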

Assay [5] in a line: ATG_SREBP_CIS: Attagene CIS-FACTORIAL HepG2 Assay for human Sterol Regulatory Element Binding (SREBP) (AID 2282962). The settings on record: HepG2 Attagene cis-factorial SREBP reporter, mRNA; actives raise or lower the signal. The gist of the method:
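Twenty-four hours after chemical dosing of transfected HepG2 cultures, reporter RNA was converted to cDNA, amplified, end-labelled with 6-FAM and resolved by capillary electrophoresis. Responses were fitted relative to DMSO.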

The target of assay [6] is Signal transducer and activator of transcription 3 (Homo sapiens) (UniProt P40763). The assay is described as follows: ATG_STAT3_CIS: Attagene CIS-FACTORIAL HepG2 Assay for human Signal Transducer and Activator of Transcription 3 (STAT3) (AID 2282963). The settings on record: HepG2, Attagene cis-factorial STAT3 reporter transcription; actives raise or lower the signal. In a few lines: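 Values derive from bidirectional fits relative to DMSO of reporter mRNA levels, measured by RT-PCR with capillary electrophoresis, in HepG2 cells carrying transiently transfected cis-regulated reporter units and exposed 24 h.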
Chain of Signal transducer and activator of transcription 3 (Homo sapiens) (P40763 whole entry, looked up): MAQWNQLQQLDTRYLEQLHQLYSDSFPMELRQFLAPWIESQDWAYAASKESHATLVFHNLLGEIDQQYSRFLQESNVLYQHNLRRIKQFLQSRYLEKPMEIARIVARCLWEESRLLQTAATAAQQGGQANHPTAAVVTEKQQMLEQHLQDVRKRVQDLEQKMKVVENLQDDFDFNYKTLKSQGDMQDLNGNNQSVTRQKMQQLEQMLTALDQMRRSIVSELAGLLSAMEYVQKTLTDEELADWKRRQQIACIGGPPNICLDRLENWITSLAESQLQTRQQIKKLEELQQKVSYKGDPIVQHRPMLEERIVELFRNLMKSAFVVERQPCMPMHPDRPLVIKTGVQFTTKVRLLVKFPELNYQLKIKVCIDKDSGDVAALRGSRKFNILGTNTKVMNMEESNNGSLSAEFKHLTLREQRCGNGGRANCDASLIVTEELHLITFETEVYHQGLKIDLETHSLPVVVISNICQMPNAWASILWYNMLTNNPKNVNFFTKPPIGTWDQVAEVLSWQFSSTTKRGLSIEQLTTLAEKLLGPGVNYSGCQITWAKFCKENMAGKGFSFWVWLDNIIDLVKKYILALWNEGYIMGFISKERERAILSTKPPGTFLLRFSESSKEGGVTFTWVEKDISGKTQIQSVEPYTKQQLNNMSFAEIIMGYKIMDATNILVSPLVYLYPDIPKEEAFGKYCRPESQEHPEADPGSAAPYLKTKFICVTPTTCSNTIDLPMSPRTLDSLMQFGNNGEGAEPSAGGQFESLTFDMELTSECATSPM

The nature of assay [7]: ATG_TA_CIS: Attagene CIS-FACTORIAL HepG2 Assay for human TA Basal Promoter (AID 2282964). The settings on record: HepG2 Attagene CIS-factorial TA basal promoter reporter; actives raise or lower the signal. In a few lines: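 HepG2 cells transiently transfected with multiple reporter units under cis promoter elements, reporting endogenous transcription factor activity; this endpoint tracks the TA basal promoter as background control. Reporter mRNA after 24 h dosing measured by RT-PCR/capillary electrophoresis; bidirectional fits versus DMSO.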

A short description of assay [8]: ATG_TCF_b_cat_CIS: Attagene CIS-FACTORIAL HepG2 Assay for human T-Cell-Factor with beta-catenin (TCF/b-cat) (AID 2282965). The settings on record: HepG2 TCF/beta-catenin cis-reporter transcription, actives raise or lower the signal. The gist of the method:
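Cells of the HepG2 line carry transiently transfected reporter units whose promoters respond to endogenous factors. Twenty-four hours post-dosing, reporter mRNA induction is measured by fluorescent RT-PCR and capillary electrophoresis, with DMSO as baseline.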

A short description of assay [9]: ATG_TAL_CIS: Attagene CIS-FACTORIAL HepG2 Assay for human TAL Basal Promoter (AID 2282966).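 Further: background control endpoint measuring basal TAL promoter reporter mRNA not a specific factor.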 The settings on record: HepG2 Attagene cis-factorial TAL promoter reporter; actives raise or lower the signal. The gist of the method: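 HepG2 cells transiently transfected with multiplexed cis-promoter reporter units, dosed 24 h. Reporter mRNA quantified by RT-PCR, 6-FAM labelling, HpaI digestion and capillary electrophoresis; TAL basal promoter serves as background control, fitted bidirectionally versus DMSO.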

Assay [10] can be described thus: ATG_TGFb_CIS: Attagene CIS-FACTORIAL HepG2 Assay for human Transforming Growth Factor (TGF) (AID 2282967). The settings on record: HepG2 Attagene CIS TGFb reporter, mRNA transcription; actives raise or lower the signal. The gist of the method:
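HepG2 cells transiently transfected with cis-promoter-driven multiple reporter units measure endogenous TF activity; reporter mRNA quantified at 24 h by RT-PCR, FAM labeling, HpaI digestion and capillary electrophoresis. Bidirectional fit vs DMSO.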

Assay [11] is described as follows: ATG_VDRE_CIS: Attagene CIS-FACTORIAL HepG2 Assay for human Vitamin D Receptor Element (VDRE) (AID 2282968). The settings on record: HepG2 VDRE cis-reporter transcription, actives raise or lower the signal. The gist of the method:
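Cell-based multiplexed reporter format in human liver HepG2 cells, 24 h post-dose. Fluorescence from capillary electrophoresis of reporter cDNA gives the signal, with DMSO as negative control and baseline.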

In assay [12] the target is Steroid hormone receptor ERR1 (Homo sapiens) (UniProt P11474). Nature of the assay: ATG_ERRa_TRANS: Attagene TRANS-FACTORIAL HepG2 Assay for human Estrogen-Related Receptor alpha (ERRa) (AID 2282971; active means hit-call score of the fitted dose curve at least 0.9, where 1 is the maximum). The settings on record: HepG2 Attagene TRANS reporter, ERRa transactivation. The gist of the method: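 HepG2 cells transiently transfected with GAL4-UAS reporter units and chimeric NR-Gal4 constructs; after 24 hour compound incubation, reporter mRNA quantified by RT-PCR, fluorescent labelling and capillary electrophoresis, gain of signal versus DMSO.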
Chain of Steroid hormone receptor ERR1 (Homo sapiens) (P11474 whole entry, looked up, the tested form may be a part): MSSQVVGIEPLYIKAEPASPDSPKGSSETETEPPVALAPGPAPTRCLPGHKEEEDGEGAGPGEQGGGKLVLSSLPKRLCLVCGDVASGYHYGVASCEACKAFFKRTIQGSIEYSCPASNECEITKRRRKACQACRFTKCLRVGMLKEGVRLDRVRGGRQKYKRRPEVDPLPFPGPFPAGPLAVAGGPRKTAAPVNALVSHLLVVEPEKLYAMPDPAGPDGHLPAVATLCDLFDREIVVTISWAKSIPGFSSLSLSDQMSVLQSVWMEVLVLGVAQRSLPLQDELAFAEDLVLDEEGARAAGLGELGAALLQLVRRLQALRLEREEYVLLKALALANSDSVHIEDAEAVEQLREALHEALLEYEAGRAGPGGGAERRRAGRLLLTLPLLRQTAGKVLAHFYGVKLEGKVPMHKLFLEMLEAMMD

Assay [13] can be described thus: ATG_M_19_TRANS: Attagene TRANS-FACTORIAL HepG2 Assay for M19 Transcription Factor (Internal Marker) (AID 2282974; active means hit-call score of the fitted dose curve at least 0.9, where 1 is the maximum). The settings on record: HepG2 Attagene TRANS-FACTORIAL M19 internal marker reporter. In a few lines:
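After transfection of HepG2 with GAL4-UAS-driven reporter constructs, cells are dosed for 24 h. Total RNA is reverse-transcribed, reporter sequences PCR-amplified and labelled, then HpaI-digested and sized by capillary electrophoresis.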

Assay [14] addresses Estrogen-related receptor gamma (Homo sapiens) (UniProt P62508). The assay is described as follows: ATG_ERRg_TRANS: Attagene TRANS-FACTORIAL HepG2 Assay for human Estrogen-Related Receptor gamma (ERRg) (AID 2282977; active means hit-call score of the fitted dose curve at least 0.9, where 1 is the maximum;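 further: hits increase reporter signal over DMSO so potencies reflect activators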). The settings on record: HepG2 Attagene TRANS reporter, ERRg transactivation. In a few lines: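 Transient HepG2 transfectants, 24 h compound exposure, GAL4-UAS reporter mRNA by RT-PCR/6-FAM labelling/capillary electrophoresis; positive direction vs DMSO.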

The target in assay [15] is Glucocorticoid receptor (Homo sapiens) (UniProt P04150). The assay is described as follows: ATG_GR_TRANS: Attagene TRANS-FACTORIAL HepG2 Assay for human Glucocorticoid Receptor (GR) (AID 2282978; active means hit-call score of the fitted dose curve at least 0.9, where 1 is the maximum;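 further: activators score as hits since higher reporter transcript over DMSO is fitted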). The settings on record: HepG2 Attagene TRANS GR reporter, mRNA transcription. The gist of the method:
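Multiplexed TRANS reporter system, HepG2; 24 h exposure; RNA → oligo(dT) RT → reporter-specific PCR → 6-FAM primer extension → HpaI cut → CE fluorescence. Gain-of-signal vs DMSO.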

For assay [16], the target named is Nuclear receptor subfamily 1 group I member 3 (Homo sapiens) (UniProt Q14994). The assay is described as follows: ATG_CAR_TRANS: Attagene TRANS-FACTORIAL HepG2 Assay for human Constitutive Androstane Receptor (CAR) (AID 2282969; active means hit-call score of the fitted dose curve at least 0.9, where 1 is the maximum;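 further: activators raise reporter mRNA above DMSO so AC50 marks induction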). The settings on record: HepG2 Attagene TRANS-FACTORIAL CAR reporter. The gist of the method:
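HepG2 cells transiently transfected with GAL4-UAS reporter units; TRANS format reads activity of exogenous chimeric NR-Gal4 protein. After 24 h dosing, reporter mRNA quantified by RT-PCR, 6-FAM labelling and capillary electrophoresis; gain of signal fitted against DMSO.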

Assay [17] deals with X-box-binding protein 1 (Homo sapiens) (UniProt P17861). The assay is described as follows: ATG_Xbp1_CIS: Attagene CIS-FACTORIAL HepG2 Assay for human X-box Binding Protein 1 (XBP1) (AID 2282972). The settings on record: HepG2 XBP1 cis-element reporter, Attagene multiplex; actives raise or lower the signal. The gist of the method: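 After a 24-hour chemical exposure of HepG2 cells carrying cis-regulated reporters, reporter mRNA levels are assessed. Quantification uses RT-PCR, 6-FAM labelling and capillary electrophoresis. Gain- or loss-of-signal is fitted against DMSO.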
Chain of X-box-binding protein 1 (Homo sapiens) (P17861 whole entry, looked up): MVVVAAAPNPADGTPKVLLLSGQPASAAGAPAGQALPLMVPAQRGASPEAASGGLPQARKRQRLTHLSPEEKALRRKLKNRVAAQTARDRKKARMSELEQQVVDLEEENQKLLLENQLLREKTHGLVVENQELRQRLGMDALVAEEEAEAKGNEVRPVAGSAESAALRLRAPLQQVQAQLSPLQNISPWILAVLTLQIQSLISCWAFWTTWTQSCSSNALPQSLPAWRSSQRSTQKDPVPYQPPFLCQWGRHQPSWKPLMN

Assay [18] is described as follows: ATG_GAL4_TRANS: Attagene TRANS-FACTORIAL HepG2 Assay for GAL4 (Internal Marker) (AID 2282976; active means hit-call score of the fitted dose curve at least 0.9, where 1 is the maximum). The settings on record: HepG2 Attagene TRANS GAL4 internal marker reporter. In a few lines:
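Background-control readout: GAL4-UAS reporter transcript in transiently transfected HepG2 cells after 24 h compound exposure. Measured by RT-PCR, 6-FAM primer extension, HpaI digest and capillary electrophoresis; gain-of-signal fit versus DMSO.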

In assay [19] the target is Bile acid receptor (Homo sapiens) (UniProt Q96RI1). The assay is described as follows: ATG_FXR_TRANS: Attagene TRANS-FACTORIAL HepG2 Assay for Farnesoid X Receptor (FXR) (AID 2282979; active means hit-call score of the fitted dose curve at least 0.9, where 1 is the maximum;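 further: hits raise reporter mRNA above DMSO so AC50 marks FXR activation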). The settings on record: HepG2 Attagene TRANS FXR-GAL4 reporter transcription. In a few lines:
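HepG2 cells were transiently transfected with GAL4-UAS reporters driven by chimeric NR-Gal4 proteins and dosed for 24 h. Reporter mRNA was quantified by RT-PCR, fluorescent labelling, HpaI digestion and capillary electrophoresis, with gain of signal scored versus DMSO.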

Values joined by “and” are separate entries in the source; they are usually repeats but may differ in a detail not shown here. Identical values can stand only once. Inconclusive results are not listed. More than one record can exist for a structure, and the calls need not agree. Active and inactive are the calls of the source. How the source made its calls, unless noted: active means hit-call score of the fitted dose curve at least 0.9, where 1 is the maximum; inactive means score below 0.9.

Chain of Glucocorticoid receptor (Homo sapiens) (P04150 whole entry, looked up): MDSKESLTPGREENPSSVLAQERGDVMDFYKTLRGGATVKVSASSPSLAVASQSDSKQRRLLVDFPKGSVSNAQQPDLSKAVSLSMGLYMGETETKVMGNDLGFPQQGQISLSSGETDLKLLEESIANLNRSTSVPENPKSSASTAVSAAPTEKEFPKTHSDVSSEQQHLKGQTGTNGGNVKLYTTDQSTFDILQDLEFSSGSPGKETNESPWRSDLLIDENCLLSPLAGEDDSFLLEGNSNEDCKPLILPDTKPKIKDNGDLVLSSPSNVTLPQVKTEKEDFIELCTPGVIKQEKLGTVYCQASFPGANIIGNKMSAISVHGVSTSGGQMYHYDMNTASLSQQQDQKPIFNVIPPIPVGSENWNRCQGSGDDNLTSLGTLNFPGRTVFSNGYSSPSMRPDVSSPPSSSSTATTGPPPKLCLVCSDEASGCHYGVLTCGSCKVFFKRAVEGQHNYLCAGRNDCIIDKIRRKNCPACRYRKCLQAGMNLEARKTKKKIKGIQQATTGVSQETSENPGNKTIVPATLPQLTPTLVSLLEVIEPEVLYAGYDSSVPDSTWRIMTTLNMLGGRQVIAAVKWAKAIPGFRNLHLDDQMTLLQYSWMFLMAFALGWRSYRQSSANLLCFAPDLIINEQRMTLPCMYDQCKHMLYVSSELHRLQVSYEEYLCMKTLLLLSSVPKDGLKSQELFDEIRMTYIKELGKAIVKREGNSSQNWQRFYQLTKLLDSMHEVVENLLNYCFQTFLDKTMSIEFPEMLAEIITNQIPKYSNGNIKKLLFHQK
Chain of Transcription factor Sp1 (Homo sapiens) (P08047 whole entry, looked up): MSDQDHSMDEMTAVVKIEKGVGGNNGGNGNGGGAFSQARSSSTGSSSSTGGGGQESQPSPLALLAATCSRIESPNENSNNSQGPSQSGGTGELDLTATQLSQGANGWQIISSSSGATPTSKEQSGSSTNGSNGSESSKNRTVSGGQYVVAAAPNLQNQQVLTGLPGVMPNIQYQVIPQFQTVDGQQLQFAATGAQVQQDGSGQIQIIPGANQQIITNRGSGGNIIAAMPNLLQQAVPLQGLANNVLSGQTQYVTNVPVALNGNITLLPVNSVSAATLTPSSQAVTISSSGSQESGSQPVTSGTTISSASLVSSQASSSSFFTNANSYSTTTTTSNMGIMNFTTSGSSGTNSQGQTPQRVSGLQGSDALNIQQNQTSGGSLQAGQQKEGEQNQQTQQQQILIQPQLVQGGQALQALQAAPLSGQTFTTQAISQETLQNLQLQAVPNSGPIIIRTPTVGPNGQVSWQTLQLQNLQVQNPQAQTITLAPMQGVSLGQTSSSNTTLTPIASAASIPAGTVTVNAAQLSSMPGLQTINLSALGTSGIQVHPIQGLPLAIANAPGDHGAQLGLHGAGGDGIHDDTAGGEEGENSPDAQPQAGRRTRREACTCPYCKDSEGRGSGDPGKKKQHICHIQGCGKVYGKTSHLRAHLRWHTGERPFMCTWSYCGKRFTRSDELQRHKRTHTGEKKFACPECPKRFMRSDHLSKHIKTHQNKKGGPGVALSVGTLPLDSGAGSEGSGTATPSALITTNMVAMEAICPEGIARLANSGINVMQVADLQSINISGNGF
Chain of Nuclear receptor subfamily 1 group I member 3 (Homo sapiens) (Q14994 whole entry, looked up, the tested form may be a part): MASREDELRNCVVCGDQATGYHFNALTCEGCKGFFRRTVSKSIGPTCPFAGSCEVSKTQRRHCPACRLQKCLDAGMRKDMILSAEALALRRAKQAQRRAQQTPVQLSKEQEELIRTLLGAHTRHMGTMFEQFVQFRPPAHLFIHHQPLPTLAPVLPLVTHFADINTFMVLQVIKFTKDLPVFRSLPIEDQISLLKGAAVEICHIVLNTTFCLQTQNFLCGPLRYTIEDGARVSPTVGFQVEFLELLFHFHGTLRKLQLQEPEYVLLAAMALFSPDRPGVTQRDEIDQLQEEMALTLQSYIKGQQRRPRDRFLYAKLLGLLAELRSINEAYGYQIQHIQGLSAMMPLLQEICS
Chain of Bile acid receptor (Homo sapiens) (Q96RI1 whole entry, looked up, the tested form may be a part): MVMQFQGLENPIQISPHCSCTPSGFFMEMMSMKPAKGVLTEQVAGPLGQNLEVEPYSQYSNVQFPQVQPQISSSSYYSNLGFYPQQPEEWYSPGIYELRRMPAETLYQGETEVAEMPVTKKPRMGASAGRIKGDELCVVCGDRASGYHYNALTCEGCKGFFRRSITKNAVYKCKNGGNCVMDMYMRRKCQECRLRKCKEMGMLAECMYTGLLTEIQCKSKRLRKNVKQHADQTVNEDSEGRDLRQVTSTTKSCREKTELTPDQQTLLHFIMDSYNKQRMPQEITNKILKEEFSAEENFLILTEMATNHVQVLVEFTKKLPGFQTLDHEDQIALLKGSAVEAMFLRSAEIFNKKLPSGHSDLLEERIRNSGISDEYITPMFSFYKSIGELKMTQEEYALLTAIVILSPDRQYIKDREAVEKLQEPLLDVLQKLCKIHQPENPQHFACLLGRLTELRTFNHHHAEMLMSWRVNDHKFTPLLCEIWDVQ
Chain of Estrogen-related receptor gamma (Homo sapiens) (P62508 whole entry, looked up, the tested form may be a part): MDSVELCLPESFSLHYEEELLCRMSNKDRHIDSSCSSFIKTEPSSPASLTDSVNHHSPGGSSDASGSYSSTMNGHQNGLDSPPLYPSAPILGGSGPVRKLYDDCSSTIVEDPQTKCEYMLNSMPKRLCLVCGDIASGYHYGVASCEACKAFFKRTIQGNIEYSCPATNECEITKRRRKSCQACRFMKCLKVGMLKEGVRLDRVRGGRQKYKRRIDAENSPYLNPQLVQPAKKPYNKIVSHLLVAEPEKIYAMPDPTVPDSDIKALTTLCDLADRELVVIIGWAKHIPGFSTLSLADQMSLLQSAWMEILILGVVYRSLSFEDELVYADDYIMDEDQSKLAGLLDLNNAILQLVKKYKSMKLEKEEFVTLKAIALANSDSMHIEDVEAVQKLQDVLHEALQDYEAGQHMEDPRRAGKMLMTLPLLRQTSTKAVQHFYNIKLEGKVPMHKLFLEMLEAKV

Turning to `CCCCCCCCCC[N+](C)(C)[O-]`, the outcome in assay [1], in assay [2], in assay [3], in assay [4], in [5] and in assay [6] was inactive. Besides, the result in assay [7], in [8], in assay [9], in assay [10], in assay [11] and in [12] was inactive. The result in assay [13], in [14] and in assay [15] was inactive.

For the compound `CCCCCCC(C=O)=Cc1ccccc1`, the concentration at half-maximal activity (AC50) in [1] was 4.87 µM (active) and 6.4 µM (active); in assay [4], 129 µM (active) and 60 µM (active); in assay [5] it was 26.3 µM (active); in assay [17] it was 60 µM (active). Moreover, the compound was classed as inactive in assay [2], in [3], in [5], in assay [6], in assay [7] and in [8]. In addition, the compound was classed as inactive in [9], in [10], in [11], in [16], in assay [17] and in assay [13]. The compound was classed as inactive in assay [18], in assay [15] and in assay [19].

Consider `NC1CCCCC1`, for which the call in [1], in [2], in assay [3], in [4], in [5] and in [6] was inactive. Further, the call in assay [7], in [8], in [9], in assay [10], in assay [11] and in [18] was inactive.

Turning to `CC(=O)O[C@]1(C(C)=O)CC[C@H]2[C@@H]3C=C(Cl)C4=CC(=O)[C@@H]5C[C@@H]5[C@]4(C)[C@H]3CC[C@@]21C`, the outcome in assay [1], in assay [2], in [3], in [4], in assay [6] and in [7] was inactive. Besides, the call in assay [8], in assay [9], in assay [10], in assay [11], in [17] and in assay [13] was inactive. Moreover, the compound was classed as inactive in [18]. The concentration at half-maximal activity (AC50) in [3] is 100 µM (active); in assay [4] it was 154 µM (active) and 170 µM (active); in assay [7] it was 54.5 µM (active); in assay [9], 47.7 µM (active); in assay [11], 24.1 µM (active); in assay [17] it was 45.5 µM (active) and 51.8 µM (active) and 43 µM (active).

The AC50 is the concentration at which the activity in the assay is half-maximal.
